# Among all 290,000 compounds or so, about 27,000 (9.3%) were called active. No stated cut-off is given here; in the data, active means inhibition mostly above about 28% (no sharp cut-off); inactive means mostly below about 43%. For the sample, actives were picked, then their nearest neighbours and some compounds at random.
# Assay: A qHTS for Small Molecule Inhibitors of Shiga Toxin; further: 0% is about no effect
# Conditions: Vero cells, Shiga toxin protein synthesis inhibition reporter; at 38.7 µM, stronger effect = higher value
row,SMILES,inhibition
1,Cn1nnnc1SCC(=O)Nc1nc2ccccc2s1,25.2% (inactive)
2,Cc1ccc(NC(=S)NCCN2CCOCC2)cc1,-3.76% (inactive)
3,CSCc1cc(N2CCOCC2)nc(SCc2ccc(Cl)cc2Cl)n1,30.9% (active)
4,COc1ccc(C2=NOC(COC(=O)c3ccc4ccccc4n3)C2)cc1 (centres undefined),22.8% (inactive)
5,Cc1nn(-c2ccccc2)c(C)c1/C=C/C(=O)OC(C)C(N)=O (centres undefined),-6.62% (inactive)
6,COc1ccc(C(=O)Nc2ccccc2C(=O)N/N=C/c2ccc(O)c(OC)c2)cc1,-21.6% (inactive)
7,Cc1cccc(NC(=O)c2ccc(COc3ccccc3[N+](=O)[O-])o2)n1,32.9% (inactive)
8,O=C1c2ccccc2C(Nc2ccc3c(c2)OCCO3)N1Cc1ccco1 (centres undefined),75.3% (active)
9,COC(=O)C1CCCCN1C(=O)c1ccc(OC2CCN(C(C)=O)CC2)c(OC)c1 (centres undefined),20.4% (inactive)
10,Cc1cccc(OCC(=O)NCCNC(=O)c2cccnc2)c1,-6.35% (inactive)
11,CCCC(C(=O)NC1CCCC1)N(C(=O)Cn1nnc(-c2ccc(C)o2)n1)c1cccc(O)c1 (centres undefined),-4.05% (inactive)
12,CCOC(=O)N1CCN(C(=O)c2ccc3c(c2)N(Cc2ccc(C)cc2)CCS3)CC1,-7.18% (inactive)
13,N/C(=N\OC(=O)COc1ccc([N+](=O)[O-])cc1)c1ccc(Br)cc1,2.73% (inactive)
14,COc1cc(C(=S)N2CCOCC2)ccc1O,-13.2% (inactive)
15,CC(=O)Nc1cccc(NC(=O)CSc2nccn2Cc2ccc(F)cc2)c1,-6.32% (inactive)
16,O=C(O)CCCN1C(=O)c2ccccc2Sc2ncccc21,-5.85% (inactive)
17,COc1ccccc1OCC(O)CN1CCOCC1 (centres undefined),-3.66% (inactive)
18,CC1CCc2c(sc(NC(=O)c3ccc(Cn4cc(Br)cn4)o3)c2C(N)=O)C1 (centres undefined),14.4% (inactive)
19,O=S(O)S(=O)(=O)O,6.15% (inactive)
20,Cc1ccc(C)c(CN2CCC(CNC(=O)Nc3ccc(C)c(F)c3)CC2)c1,9.21% (inactive)

row,SMILES,inhibition
1,COc1ccc(CC(=O)Nc2c(C(N)=O)oc3ccccc23)cc1,9.35% (inactive)
2,O=C(COc1ccc2c(c1)CCC2)N1CCN(c2ccc(F)cc2)CC1,-11.3% (inactive)
3,C/C(=N\NC(=O)Cc1ccc(F)cc1)c1ccc(F)cc1,11.6% (inactive)
4,O=C(O)CCCn1cc(NC(=O)COc2cccc(Cl)c2)cn1,12.7% (inactive)
5,CCOC(=O)C(CC)/C(C)=N\NC(=O)c1cccc(C)c1 (centres undefined),66.3% (active)
6,COc1ccc(CCNC(=O)CN(C)S(=O)(=O)c2ccc3nc(C)sc3c2)cc1OC,16.5% (inactive)
7,O=C(c1ccco1)N1CCN(C(=S)Nc2cc(F)cc(F)c2)CC1,35.8% (inactive)
8,Cc1cccc2nc(CNc3ccc(F)cc3)cn12,66.5% (active)
9,CS(=O)(=O)N1CCc2nc(-c3ccccc3)sc2C1,99.9% (active)
10,CC1C(=O)Nc2ccccc2N1C(=O)c1c(F)cccc1F (centres undefined),-5.2% (inactive)
11,C=CCn1cc(Cl)cc(C(=O)Nc2ccccc2)c1=O,16.8% (inactive)
12,Cc1c(Cl)cccc1NC(=O)[C@@]1(CC(=O)O)CC(/C=C/c2ccccc2)=NO1,4.14% (inactive)
13,Cc1nc2ccc(C(=O)O)cc2[nH]1,-11.9% (inactive)
14,O=C(CSc1nc(-c2ccccc2)cs1)Nc1cccc([N+](=O)[O-])c1,81.3% (active)
15,O=C(NCc1ccccn1)c1cc(-c2ccccc2Cl)on1,162% (active)
16,O=C(Cc1ccc(Cl)cc1)NC(=S)Nc1ccccc1O,-14.5% (inactive)
17,C/C(=C/c1ccccc1)C(=O)N1CCN(c2ccccc2)CC1,18.9% (inactive)
18,O=C(CN(c1cc(C(F)(F)F)ccc1Cl)S(=O)(=O)c1ccccc1)NCc1cccnc1,-32% (inactive)
19,c1ccc(-n2nc3ccccc3n2)cc1,25.4% (active)
20,COc1ccc(NC(=O)CC(NC(C)c2ccccc2)C(=O)O)cc1 (centres undefined),-9.37% (inactive)

row,SMILES,inhibition
1,O=[N+]([O-])c1cccc(/C([O-])=C(/C(=S)Nc2ccccc2F)[n+]2ccccc2)c1,83.4% (active)
2,CCOC(=O)Cc1csc(NC(=O)Nc2ccccc2)n1,46.4% (inactive)
3,COc1cccc(CNC(=O)c2n[nH]c3ccccc23)c1,31.3% (active)
4,CCCc1c(C(=O)O)cnn1-c1ccc(Cl)cc1,9.39% (inactive)
5,Cc1nn2c(NCCN(C)C)c3c(nc2c1-c1ccccc1)CCC3,-1.35% (inactive)
6,C/C(=C\c1ccccc1)C1NC(=O)c2c(sc3c2CCCC3)N1 (centres undefined),34.2% (inactive)
7,CCN(Cc1ccccc1)C(=O)CCS(=O)(=O)c1ccc2c(c1)oc(=O)n2C,0.994% (inactive)
8,CC(C)=CCc1c(O)c(CC=C(C)C)c2occ(-c3ccc(O)cc3)c(=O)c2c1O,46.6% (active)
9,CCCCCc1ccc(-c2ccc(C(=O)O)cc2)nc1,71.9% (active)
10,COc1ccc(CCNS(=O)(=O)c2cn(C)nc2C)cc1,16.1% (inactive)
11,O=C(c1ccc(Cl)cc1)c1cnc(Nc2ccccc2)s1,25.6% (inactive)
12,COc1ccccc1-n1ccnc1SCC(=O)NC(C)(C)C,18.7% (inactive)
13,CC(/C=N/NC(=O)c1ccncc1)=C\c1ccco1,27% (inactive)
14,CCN(CC)S(=O)(=O)c1ccc(NC(=O)CN(c2cccc(F)c2)S(C)(=O)=O)cc1,-12.2% (inactive)
15,COC(=O)c1cccc(N2C(=O)C3C4C=CC(CC4)C3C2=O)c1 (centres undefined),0.962% (inactive)
16,O=C(Nc1ccccc1C(=O)O)c1ccc(N2C(=O)C3CC=CCC3C2=O)cc1 (centres undefined),21.8% (inactive)
17,C[C@H](NC(=O)C1CC(=O)N(c2ccc3c(c2)OCO3)C1)C(=O)NCc1ccco1 (some centres undefined),-4.62% (inactive)
18,CSc1ccccc1NC(=O)c1cc(C2CC2)on1,19.8% (active)
19,O=C(CNC(=O)c1ccc(Br)o1)Nc1ccccc1,-4.27% (inactive)
